Results: PubChem BioAssay (NCATS)
Inconclusive results are not listed. Activity calls are given as the source filed them. Unless noted, the call rests on the fitted dose curve; in most records, active means well fitted curve in the direction sought with a large enough effect; inconclusive means small, poorly fitted or top-dose-only effect, or another doubt; inactive means no such curve, though single readings can be large; an effect the other way counts as inactive or inconclusive.

Experiments:
[1] = qHTS for Inhibitors of Plasmodium falciparum (DD2) proliferation (AID 504314);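 further: parasite DNA measured by SYBR Green fluorescence after red cell lysis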; settings: P. falciparum Dd2 in erythrocytes, SYBR Green growth, 72 h; series mostly up to 6.11 µM
Outline: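 SYBR Green DNA-fluorescence growth assay: infected RBCs at 0.3% parasitemia, 2.5% hematocrit, 72 h compound exposure, 37C, 5% CO2; overnight lysis with dye at RT; normalized to 0.29 uM artemisinin and vehicle.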

[2] = qHTS for Inhibitors of Plasmodium falciparum (GB4) proliferation (AID 504315); further: nearly all actives have a fitted effect of over 50% in size; settings: P. falciparum GB4 in erythrocytes, SYBR Green DNA, 72 h; series mostly up to 6.7 µM
Outline: (§1)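 Parasite growth measured as SYBR Green DNA fluorescence (ex 485, em 535 nm) after overnight lysis following 72 h culture at 37 °C, 0.3% parasitemia, 2.5% hematocrit. Values normalized against DMSO and 0.29 uM artemisinin controls, with plate-stack correction.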

[3] = qHTS for Inhibitors of Plasmodium falciparum (7G8) proliferation (AID 504316); further: nearly all actives have a fitted effect of over 65% in size; settings: P. falciparum 7G8 in erythrocytes, SYBR Green DNA, 72 h; series mostly up to 6.7 µM
Outline: as §1

[4] = qHTS for Inhibitors of Plasmodium falciparum (HB3) proliferation (AID 504318); further: nearly all actives have a fitted effect of over 60% in size; settings: P. falciparum HB3 in erythrocytes, SYBR Green DNA, 72 h; series mostly up to 7.21 µM
Outline: as §1

[5] = qHTS for Inhibitors of Plasmodium falciparum (CP250) proliferation (AID 504320); settings: P. falciparum CP250 in erythrocytes, SYBR Green DNA, 72 h; series mostly up to 6.7 µM
Outline: as §1

[6] = molecular target: Atrial natriuretic peptide receptor 1 (Homo sapiens) (UniProt P16066); experiment: Natriuretic polypeptide receptor (hNpr1) antagonism - Pilot CMLD screen (AID 1347052; calls by dose curve;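 further: HEK293 cells with hNpr1 stimulated by hNppA peptide at 0.1 nM; cGMP level read as GloSensor luciferase luminescence after agonist stimulation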); settings: HEK293 hNpr1 GloSensor cGMP luminescence, ANP-stimulated; series mostly up to 9.22 µM
Sequence of Atrial natriuretic peptide receptor 1 (Homo sapiens) (P16066 whole entry, looked up): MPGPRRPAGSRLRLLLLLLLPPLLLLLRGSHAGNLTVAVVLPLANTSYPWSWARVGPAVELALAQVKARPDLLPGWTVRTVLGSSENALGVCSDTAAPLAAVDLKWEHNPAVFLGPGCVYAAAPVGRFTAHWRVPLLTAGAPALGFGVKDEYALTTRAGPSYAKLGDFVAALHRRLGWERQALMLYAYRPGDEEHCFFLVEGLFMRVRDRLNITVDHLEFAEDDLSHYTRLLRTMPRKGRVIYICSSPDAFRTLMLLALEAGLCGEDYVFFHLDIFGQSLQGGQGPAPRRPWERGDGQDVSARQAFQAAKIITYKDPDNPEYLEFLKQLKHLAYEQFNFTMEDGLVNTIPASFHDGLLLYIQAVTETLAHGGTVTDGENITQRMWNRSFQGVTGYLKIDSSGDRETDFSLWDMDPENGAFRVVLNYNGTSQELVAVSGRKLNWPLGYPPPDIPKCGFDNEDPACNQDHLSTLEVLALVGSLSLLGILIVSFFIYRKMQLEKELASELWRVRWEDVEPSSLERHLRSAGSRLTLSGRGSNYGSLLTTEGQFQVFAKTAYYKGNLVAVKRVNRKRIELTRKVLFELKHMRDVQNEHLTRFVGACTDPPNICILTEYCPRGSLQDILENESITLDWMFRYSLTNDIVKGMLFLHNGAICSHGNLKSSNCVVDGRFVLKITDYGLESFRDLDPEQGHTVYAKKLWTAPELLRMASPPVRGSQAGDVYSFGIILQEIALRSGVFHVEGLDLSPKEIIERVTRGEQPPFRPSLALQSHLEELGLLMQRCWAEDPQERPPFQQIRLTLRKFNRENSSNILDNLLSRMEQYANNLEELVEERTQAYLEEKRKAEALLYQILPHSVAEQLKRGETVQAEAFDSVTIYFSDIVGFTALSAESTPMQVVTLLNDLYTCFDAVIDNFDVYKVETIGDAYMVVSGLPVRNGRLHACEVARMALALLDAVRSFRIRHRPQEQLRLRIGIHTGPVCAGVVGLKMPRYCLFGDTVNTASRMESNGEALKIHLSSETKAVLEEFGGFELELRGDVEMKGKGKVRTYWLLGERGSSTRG

Measured: Potency

C=CC1=C2C=C(C3CC3)N(CC3CC3)C=C2C(=O)C(C)(OC(=O)c2ccco2)C1=O (centres undefined)
inactive: all assays above

COc1cccc([C@H]2Oc3ccc(OC)cc3C(=NOC[C@@H](O)COCc3ccco3)[C@H]2O)c1
inactive: all assays above

COc1cccc([C@@H]2Oc3ccc(Br)cc3C(=O)[C@@H]2OC(=O)N[C@H](C)C2CCCCC2)c1
inactive: all assays above

CCOC(=O)CN1C(=O)[C@@]2(C[C@@H](C)C[C@@H](C)O2)c2ccccc21
inactive: all assays above

CCCCS(=O)(=O)N1C2=NC3=C(C(=O)N(CCOC)C3=O)C3N(C)c4ccccc4[C@]23C[C@H]1CO (some centres undefined)
inactive: all assays above

COc1ccc(-c2nc(-c3ccccc3)oc2Nc2ccc3ccccc3c2)cc1
inactive: all assays above

COC(=O)CC=C[C@@H](C)[C@@H](C=NO[C@@H](C)c1cn([C@H](CO)Cc2ccccc2)nn1)NS(=O)(=O)c1ccc(C)cc1
inactive: all assays above

O=C1[C@H]2[C@@H]3[C@@H](O)[C@H](O)CC(=NOCc4ccccc4)[C@H]3CC[C@H]2C(=O)N1C[C@@H]1CCCO1
inactive: all assays above

CC(C)(C)OC(=O)NCCCC1=CC2=CC(=O)C(C)(O)C(=O)C2=CO1 (centres undefined)
inactive: all assays above

C=CCOC(=O)N[C@@H](c1coc2ccccc2c1=O)[C@@H](C)C=CCC(=O)OC
inactive: all assays above

CC(=O)[C@H]1[C@H](CCc2ccccc2)NC(=O)N(Cc2ccccc2)[C@@H]1C
inactive: all assays above

COC(=O)c1nnc(C(=O)NCc2ccccc2)c2[nH]c3ccccc3c12
inactive: all assays above

C=CCCN1C(=O)NC(c2ccccc2)C(C(C)=O)=C1C (centres undefined)
inactive: all assays above

OC[C@H]1O[C@H](c2ccccc2)C=C[C@H]1O
inactive: all assays above

Cc1cc2c(c(=O)o1)[C@H]1O[C@](c3ccsc3)(Cc3ccccc31)O2
inactive: all assays above

C=C(C)C(=O)OC[C@@H]1CN2[C@H](c3ccc(Br)cc3)[C@H](C)CC[C@H]2C(=O)O1
inactive: all assays above

O=C(OCC(F)(F)F)[C@H](O)[C@@H](O)C(=O)OCC(F)(F)F
inactive: all assays above

C=C(C)CCN1C(=O)NC(c2cccc(C(F)(F)F)c2)C(C(=O)OC)=C1C (centres undefined)
inactive: all assays above

COc1ccc2c(c1)C(=O)[C@H](OC(=O)Nc1ccc(OC(F)F)cc1)[C@@H](c1ccc(OC)c(Br)c1)O2
inactive: all assays above
